Source: PubChem
Sampled rows, rich in hits. Any-hit rate of the full collection: about 0.35%.
Vif-APOBEC3G blk: qHTS for Inhibitors of Vif-A3G Interactions: qHTS. DNA dC->dU-editing enzyme APOBEC-3G (Homo sapiens), Q9HC16. HeLa A3G-eYFP + Vif (tagged APOBEC3G with the HIV-1 protein that degrades it), YFP fluorescence, overnight. Potency, µM (doses to about 46.1 µM), most hits filed as inhibitors. 410,000 tested, 0.076% active. AID 602310, 2012; note: nearly all actives have a fitted effect of over 60% in size
Target sequence (Q9HC16 whole entry, looked up): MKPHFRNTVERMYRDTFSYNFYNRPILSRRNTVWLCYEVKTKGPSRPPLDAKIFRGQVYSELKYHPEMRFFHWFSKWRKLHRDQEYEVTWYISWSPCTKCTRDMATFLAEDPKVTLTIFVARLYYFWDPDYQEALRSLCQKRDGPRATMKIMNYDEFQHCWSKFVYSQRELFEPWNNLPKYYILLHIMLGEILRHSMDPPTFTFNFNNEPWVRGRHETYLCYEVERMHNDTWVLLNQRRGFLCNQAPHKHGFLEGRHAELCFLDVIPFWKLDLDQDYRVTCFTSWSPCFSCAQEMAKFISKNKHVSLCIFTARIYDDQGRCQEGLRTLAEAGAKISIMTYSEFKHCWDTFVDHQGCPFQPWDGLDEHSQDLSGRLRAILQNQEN
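HeLa cells stably expressing Vif and C-terminally eYFP-tagged A3G, seeded overnight at 37 deg C, then exposed to compound by pintool overnight at 37 deg C. Rise in yellow fluorescence (Ex 488/Em 500-530, Acumen) marks blocked Vif-driven A3G degradation.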
GRP78 ERSR act: qHTS for Inducers of the Endoplasmic Reticulum Stress Response (ERSR) in Human Glioma: qHTS; AID 602332, 2012; U87-MG GRP78 promoter luciferase reporter, 16 h; Potency, µM, usual class: activators; 420,000 tested, 0.02% active; note: series mostly up to about 76 µM; nearly all actives have a fitted effect of over 35% in size
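Stably transfected U87-MG human glioma cells carrying a GRP78-based luminescent sensor were seeded at 1000 cells/well, pin-dosed with compounds and incubated 16 h. Luciferase reagent was then added, and end-point luminescence was read after 10 min at room temperature.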
Vif-A3F inh: qHTS for Inhibitors of Vif-A3F Interactions: qHTS. HeLa A3F-eYFP + Vif (tagged APOBEC3F with the HIV-1 protein that degrades it), YFP fluorescence increase. AID 602313, 2012. 390,000 tested, 0.2% active. Potency, µM (top dose mostly 46.1 µM); note: nearly all actives have a fitted effect of over 65% in size
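HeLa cells stably expressing A3F-eYFP plus Vif, plated and incubated overnight at 37 deg C, then exposed to compounds overnight at 37 deg C. Blocked degradation read as raised yellow fluorescence (Ex 488/Em 500-530).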
Epigenetic reg: Quantitative High-Throughput Screen for Regulators of Epigenetic Control. Potency, µM (top dose mostly 53.9 µM), most hits filed as activators. murine LDR cells, GFP reporter derepression, 30 h. 280,000 tested, 0.2% active; note: nearly all actives have a fitted effect of over 60% in size
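Murine LDR cells carrying a silenced, genomically integrated CMV-driven GFP reporter were exposed to compound for 30 hours at 37 C. After PBS washes, GFP-positive cells (20–120 um objects) were counted by laser-scanning microplate cytometry.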
Hits are given with their value; – = inactive; ? = inconclusive; · = not tested or not shown; [ ] = dose if it differs, or a comment. Calls come from the whole dose curve; as a rule, active = well fitted curve in the direction sought with a large enough effect; inconclusive = small, poorly fitted or top-dose-only effect, or another doubt; inactive = no such curve, though single readings can be large; an effect the other way counts as inactive or inconclusive.

SMILES | Vif-APOBEC3G blk | GRP78 ERSR act | Vif-A3F inh | Epigenetic reg
COc1ccc(NC(=O)c2c(NC(=O)CNCc3ccco3)sc3c2CCC3)cc1 | – | – | – | 25.1µM
CCOC(=O)C1=C(C)OC(=Cc2ccccc2)C1=O | – | – | – | ·
Cc1ccccc1C(=O)Nc1sc2c(c1C(=O)N1CCCCC1)CCC(C)C2 (centres undefined) | – | – | – | –
COc1ccc(C(C)(O)c2nc(-c3ccoc3)cs2)cc1 (centres undefined) | ? | – | · | ·
Cn1cc(/C=C2\SC(=S)N(NC(=O)c3ccccc3Cl)C2=O)c2ccccc21 | ? | – | 11.2µM | –
C/C(=N\Nc1ncc(Cl)cc1Cl)c1ccccn1 | – | – | ? | 0.63µM
CCCCCCCCCN(CCCCCCCCC)c1ccc(/C=C/c2ccnc3ccccc23)cc1 | – | – | · | ·
CC[n+]1ccc(/C=C/c2c[nH]c3ccccc23)cc1 | 5.01µM | – | 7.08µM | ·
CC(Sc1nnnn1-c1ccc(Cl)cc1)C(=O)NCC(=O)Nc1ccc(F)c(F)c1F (centres undefined) | – | – | – | –
COc1ccc(CN2C[C@@H](CO)O[C@@H](n3cnc4c(N(C)C)ncnc43)C2)cc1 | – | – | · | ·
COc1cc(/C=C2\SC(=S)N(C(C(=O)O)c3ccccc3)C2=O)cc(OC)c1OC (centres undefined) | – | 32µM | – | –
COC(=O)c1ccccc1SC(CC(=O)c1ccccc1)c1ccc(F)cc1 (centres undefined) | – | ? | – | 22.4µM
Cc1ccc(CNc2ncnc3ccc(-c4ccoc4C)cc23)o1 | – | – | · | ·
COc1cccc(-c2ccc3c(N)c(C(=O)Nc4ccc(C)c(F)c4)sc3n2)c1 | – | – | – | –
CCSc1ncc(Cl)c(C(=O)Nc2sc3c(c2C(=O)NCCCOC)CCCC3)n1 | – | – | ? | 3.55µM
Cc1cc2nc3c(=O)n(C4CCCCC4)c(=O)[nH]c3nc2cc1N | 8.91µM | – | 11.2µM | –
COc1ccc(C(C)NC(=S)NCc2ccc(F)cc2)cc1 (centres undefined) | – | – | ? | ·
CCN(CC)c1ccc(/C=C(\C#N)c2nc(-c3cccs3)c(NC(C)=O)s2)cc1 | · | · | · | 1.6µM
CC(C)C(NS(C)(=O)=O)c1nnc2n1CCN(Cc1cccc3ncccc13)CC2 (centres undefined) | · | – | · | ·
CCOc1ccc(C2C=C(c3ccccc3)Nc3nnnn32)cc1 (centres undefined) | – | – | – | –
CC/C(=C\c1oc2cc3ccccc3cc2[n+]1CC)Nc1ccccc1 | – | – | – | –
C[n+]1cc(C(=O)N2CCCCC2)ccc1/C=C/c1c[nH]c2ccccc12 | 11.2µM | – | ? | –
Cc1onc(-c2c(F)cccc2Cl)c1C(=O)O/N=C(\N)c1ccc([N+](=O)[O-])o1 | 22.4µM | – | – | –
CCCSc1ncc(Cl)c(C(=O)Nc2sc3c(c2C(N)=O)CCCC3)n1 | 7.08µM | – | · | ?
Cc1occc1C(=O)N/N=C/C(Br)=C/c1ccccc1 | – | – | ? | 22.4µM
SMILES | Vif-APOBEC3G blk | GRP78 ERSR act | Vif-A3F inh | Epigenetic reg
CCOC(=O)c1ccc(NC(=S)Nc2cccc(C)n2)cc1 | – | – | 11µM | –
CC1CN(S(=O)(=O)c2cc(C(=O)NCCC3=CCCCC3)ccc2Cl)CC(C)O1 (centres undefined) | – | – | – | ·
CN(C)C(=O)COc1ccccc1C(=O)OCC(=O)Nc1ccc(Oc2ccc(Br)cc2)cc1 | – | – | · | ·
c1ccc(-c2n[nH]c(-c3ccccn3)n2)cc1 | – | – | – | 22.4µM
O=C(O)c1ccc(N/N=C/C=C/c2ccc([N+](=O)[O-])o2)cc1 | ? | – | ? | ·
S=C=Nc1ccc(N=C=S)cc1 | · | – | · | ·
Cc1ccc(/C=C2\CCC3=C2OC(N)=C(C#N)C3c2ccc(C)cc2)cc1 (centres undefined) | ? | – | ? | 11µM
O=S(=O)(Nc1nc2ccccc2nc1Nc1ccc2c(c1)OCCO2)c1cccs1 | – | – | 11.2µM | –
COc1ccc(C)cc1NC(=O)Cn1c(=O)ccc2cc(S(=O)(=O)N3CCC(C)CC3)ccc21 | – | – | – | –
CCOC(=O)C1=C(O)c2ccccc2C(=O)/C1=C\c1ccc(C)cc1 | ? | – | 25.1µM | ?
Cc1ncc2c(c1CNC(=O)c1ccccc1F)CCN(C(=O)c1csc(-c3cccs3)n1)C2 | · | – | · | ·
O=C(Nc1ccc(Br)cn1)c1cnn2c1NC(=C1CC1)C=C2C(F)F | – | – | · | ·
Cc1cc(C)c2cc3c(N)c(C(=O)Nc4c(C)[nH]c(=O)[nH]c4=O)sc3nc2c1 | ? | – | 22.4µM | –
COc1ccc(N(C(=O)c2ccccc2)S(=O)(=O)c2cccs2)cc1 | – | 31.6µM | – | –[10.1 µM]
CC(C)c1cc(=O)oc2c3c4c(cc12)CCCN4CCC3 | ? | – | ? | –
O=C(CN1C(=O)NC2(CCOc3ccccc32)C1=O)N1CCCCC1 (centres undefined) | – | – | – | ·
CNC(=O)C[C@@H]1C(=O)N(C2CCCCC2)CC1(C)C | – | – | – | ·
Cc1cc(NC(=O)c2ccc(NC(=O)CCS(=O)(=O)c3cccs3)cc2)ccc1Br | – | – | – | –
CCOC(=O)c1ccc(/C=C2/C=C(c3ccccc3)N(c3ccc(Cl)c(C(=O)O)c3)C2=O)cc1 | ? | – | 12.6µM | –
CC1=CC(C)(C)Nc2ccc(OC(=O)CCN3C(=O)c4ccccc4C3=O)cc21 | 11.2µM | – | ? | ?
Cc1cccnc1NCc1ccc(O)c2ncccc12 | – | – | – | 6.31µM
COc1ccc(-n2c(SCC(=O)Nc3cc(C)cc(C)c3)nc3c(oc4ccccc43)c2=O)cc1 | – | – | – | –
COc1cccc(C2Nc3ccc4ccccc4c3C3=C2C(=O)CCC3)c1O (centres undefined) | ? | – | 11.2µM | ·
COc1cc(N2CCCC2)c(OC)cc1/C=c1/sc2nc3ccccc3n2c1=O | · | · | · | 2.82µM
Cc1ccc(NC(=O)CSc2nc3ccccc3c(=O)n2CCCC(=O)NCCCN2CCOCC2)cc1 | – | – | – | –
SMILES | Vif-APOBEC3G blk | GRP78 ERSR act | Vif-A3F inh | Epigenetic reg
Cc1ccc(C(=O)c2cn(CC(=O)NCc3ccccc3)c3nc(C)ccc3c2=O)cc1 | – | – | – | –
O=C(c1cccc(F)c1)N1CCC[C@@]2(CCN(C(c3ccccc3)c3ccccc3)C2)C1 | · | 12.6µM | · | ·
Clc1ccccc1C1CC(c2ccccc2)=Nc2ccccc2N1 (centres undefined) | – | – | 20µM | –
CC[C@H](C)[C@H](NC(=O)[C@H](Cc1ccc(O)cc1)NC(=O)[C@H](Cc1cnc[nH]1)NC(=O)[C@H](CCCNC(=N)N)NC(=O)[C@H](CC(C)C)NC(=O)[C@H](C)NC(=O)[C@@H](N)CO)C(=O)N[C@@H](CC(N)=O)C(=O)N[C@@H](CC(C)C)C(=O)N[C@H](C(=O)N[C@H](C(=O)N[C@@H](CCCNC(=N)N)C(=O)N[C@@H](CCC(N)=O)C(=O)N[C@@H](CCCNC(=N)N)C(=O)N[C@@H](Cc1ccc(O)cc1)C(N)=O)[C@@H](C)O)[C@@H](C)CC | · | – | · | ·
N#Cc1ccc(Oc2cccc3cccnc23)c([N+](=O)[O-])c1 | – | – | – | ·
CCN(c1ccc(N=Cc2c(O)n(Cc3ccc(OC)cc3)c(=O)c3ccccc23)cc1)C(C)C | ? | – | – | 2µM
CCOC(=O)c1ccc(-c2ccc(/C=C(\C#N)c3nc4ccc(C)cc4[nH]3)o2)cc1 | · | · | · | 1.58µM
N#C/C(=C\c1ccc(Sc2ccccc2)o1)c1nc2ccccc2[nH]1 | ? | – | ? | ?
COc1ccc(CCNC(=O)CN2C(=O)NC3(CCCCC3C)C2=O)cc1 (centres undefined) | – | – | – | ·
Cn1cnnc1Sc1nc2ccccc2nc1NS(=O)(=O)c1ccccc1 | – | – | ? | –
N#CCCn1c(=O)c(-c2ccccc2)nc2cnc(N3CCNCC3)nc21 | · | – | · | ·
CCNC(=O)C1(C)CCN(C(=O)c2cccc(C#N)c2)C1 (centres undefined) | – | – | · | ·
